An excerpt weighted towards active compounds, which were near 2.4% of everything screened.
D2 PAM-1 = Beta-Arrestin HTS for Positive Allosteric Modulators of the Human D2 Dopamine Receptor: Potentiators; D(2) dopamine receptor (Homo sapiens), P14416; DiscoveRx D2 beta-arrestin cells, luminescence, 90 min; 100% = 57 uM dopamine signal; 0.23% of 360,000 active; potentiation, % (concentration not given with the values); AID 624464, 2012; in the data active = potentiation above about 50%
Target sequence (P14416 whole entry, looked up): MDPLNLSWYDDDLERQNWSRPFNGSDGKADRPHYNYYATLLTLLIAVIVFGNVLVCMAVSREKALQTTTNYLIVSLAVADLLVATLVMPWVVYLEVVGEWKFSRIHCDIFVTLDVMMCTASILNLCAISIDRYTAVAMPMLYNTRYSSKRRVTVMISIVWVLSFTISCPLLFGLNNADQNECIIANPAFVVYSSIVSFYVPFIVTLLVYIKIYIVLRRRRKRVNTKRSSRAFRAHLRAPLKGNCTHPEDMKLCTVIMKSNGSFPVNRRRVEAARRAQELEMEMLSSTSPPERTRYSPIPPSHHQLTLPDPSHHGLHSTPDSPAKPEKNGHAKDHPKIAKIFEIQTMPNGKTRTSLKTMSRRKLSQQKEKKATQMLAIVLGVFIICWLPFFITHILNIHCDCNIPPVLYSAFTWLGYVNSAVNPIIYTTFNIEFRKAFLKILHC
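PathHunter beta-arrestin assay in DiscoveRx D2 cells. Compounds were added with an EC20 of dopamine (50 nM final) for 90 min at 37 deg C. Luminescence was read 1 h after detection reagent, with 57 uM dopamine as the EC100 control.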
D2 ag-1 = HTS Assay for Allosteric Agonists of the Human D2 Dopamine Receptor: Primary Screen for Agonists; D(2) dopamine receptor (Homo sapiens), P14416; HEK293 T-REx D2 cells, calcium flux agonist mode; activation, % at 2 µM; 0.53% of 340,000 active;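 active = activation over 3 SD above normal in the single-dose calcium agonist read, cut at about 30% in these data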; note: 0% is about no effect
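Agonism is scored from calcium flux in a force-coupled, inducible HEK293 cell line expressing D2, read kinetically for 180 s after compound addition against dopamine controls.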
D2 ag-2 = Beta-Arrestin HTS for Positive Allosteric Modulators of the Human D2 Dopamine Receptor: Agonists. D(2) dopamine receptor (Homo sapiens), P14416. DiscoveRx PathHunter D2 beta-arrestin, luminescence, 90 min; 100% = 57 uM dopamine signal. activation, % (concentration not given with the values). 0.084% of 360,000 active. AID 624465, 2012; in the data active = activation above about 40%
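DiscoveRx PathHunter D2 beta-arrestin cells (2,100/well) attached overnight, then compound-stimulated 90 min at 37 C in HBSS/10 mM HEPES/0.1% Tween-20 buffer; beta-galactosidase complementation read by luminescence after 1 h at ambient temperature. Dopamine 57 uM final (EC100) as control.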
D2 PAM-2 = HTS Assay for Positive Allosteric Modulators of the Human D2 Dopamine Receptor: Primary Screen for Potentiators. D(2) dopamine receptor (Homo sapiens), P14416. HEK293 T-REx D2, calcium flux, EC20 dopamine potentiation. potentiation, % at 10 µM. 0.34% of 340,000 active. AID 485347, 2010;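 active = potentiation over 3 SD above the plate norm, cut at about 30% in these data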; note: 0% is about no effect
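Potentiation of an EC20 dopamine calcium response is measured in a force-coupled, tetracycline-inducible Hek293 Trex D2 line. Compound-only kinetic reads over 180 s flag agonists before dopamine addition.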
D2 antagonist = HTS Assay for Allosteric Antagonists of the Human D2 Dopamine Receptor: Primary Screen for Antagonists; HEK293 TREx D2 cells, calcium flux, dopamine EC80; inhibition, % at 10 µM; 2% of 340,000 active; in the data active = inhibition above about 30%; inactive = below that, where a call was filed; note: 0% is about no effect
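Read-out: kinetic calcium fluorescence (1 cycle/s) in inducible HEK293 T-REx D2 cells after an EC80 dopamine addition that followed 180 s compound preincubation. Loss of the dopamine response indicates antagonism.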
The depositor's hits bear a star; ? = inconclusive; · = not tested or not shown.

SMILES	D2 PAM-1	D2 ag-1	D2 ag-2	D2 PAM-2	D2 antagonist
Oc1ccccc1Cn1c(-c2ccccc2O)nc2ccccc21	9	0	2	8	34*
Cc1cc(NC(=O)CCC(=O)N(Cc2ccco2)C2(C(=O)NC3CCCC3)CCCCC2C)no1 (centres undefined)	-2	1	3	14	34*
CCN(CC(=O)Nc1c(F)cccc1F)C(=O)c1ccc(OCC(=O)N2CCOCC2)c(OC)c1	2	·	-5	·	·
CCOC(=O)C1=NN(c2ccccc2)C(=O)/C1=C\c1ccc(N(C)C)cc1	-11	0	-3	-8	32*
Cc1c(C(=O)O)sc2nc(/C=C/c3cccc(F)c3)[nH]c(=O)c12	5	1	-2	5	4
O=C1C2CCCCN2C(=O)N1CCN1CCN(c2cccc(Cl)c2)CC1 (centres undefined)	-10	·	2	·	·
CC1(C)CC(=O)c2cc(OCC(=O)NCCN3CCCc4ccccc43)ccc2O1	-20	34*	2	-20	-10
CCn1c(SCC(=O)Nc2ccc(C(C)=O)cc2)nc2ccccc21	-7	0	1	2	19
CCn1c(=O)c2cc(C(=O)NCCc3ccc(OC)c(OC)c3)sc2c2ccccc21	·	0	·	-10	·
O=C(CCNS(=O)(=O)c1ccc2c(c1)CCN2C(=O)C1CC1)N1CCN(c2ccccc2F)CC1	·	·	·	11	·
CN(CCC1CCOCC1)C(=O)c1cc(COc2c(F)cccc2F)on1	3	1	2	2	31*
Cc1cc(C)n(CC(=O)Nc2cc(F)ccc2F)c(=O)c1C#N	·	2	·	·	·
c1ccc(N2CCN(c3nc(-c4cccs4)nc4ccccc34)CC2)cc1	-7	·	-3	28	·
O=C(Nc1ccccn1)c1ccc(Cl)c(S(=O)(=O)N2CCOCC2)c1	4	0	0	9	4
CC(NC(=O)c1ccc2c(c1)sc1nc(-c3ccc(F)cc3)cn12)C12CC3CC(CC(C3)C1)C2 (centres undefined)	·	0	·	-7	·
COC(=O)c1ccc(CN2C(=O)c3ccccc3C2=O)cc1	1	0	1	3	-10
O=C(CSc1nnc(-c2ccccc2)n1CC1CCCO1)N1CCCC1 (centres undefined)	-9	-2	-5	32*	13
CCC(=O)OCC(=O)Nc1ccc(OC)cc1[N+](=O)[O-]	-3	0	-1	12	-15
COc1ccc(S(=O)(=O)NNc2nc(C)cc(C)n2)cc1Br	-22	0	-11	-13	52*
Clc1cc(Cl)c(OCc2nc(-c3ccccn3)no2)cc1Cl	-5	2	-3	-2	-19
COC(=O)c1ccc(NC(=O)CSCc2ccccc2)cc1	0	-3	-3	5	0
CCc1nn(CC(=O)NCCCN2CCN(C)CC2)c(=O)c2cc3sc(C)cc3n12	-16	1	-2	1	3
COc1ccc(-n2nc(C(=O)N3CCN(c4ccc(F)cc4)CC3)c3ccccc3c2=O)c(OC)c1	-5	9	-1	-15	34*
Cc1nn(CC(=O)NCCCc2ccccc2)c(=O)c2cc3occc3n12	-7	0	3	-12	32*
CCN(CC)C(=O)NC1CC2CCCC(C1)N2Cc1ccccc1 (centres undefined)	-35	0	3	-40	92*
SMILES	D2 PAM-1	D2 ag-1	D2 ag-2	D2 PAM-2	D2 antagonist
CC(C)OCCCn1c(=S)[nH]c2ccc(N3CCOCC3)cc2c1=O	-7	-2	0	-5	-13
CC(C)CC(=O)Nc1ccc(C(=O)CN2CCN(c3ccc(O)cc3)CC2)cc1	5	0	6	31*	0
CCOc1ccc2noc3c2c1C(=O)c1ccccc1-3	5	·	2	·	·
Cc1ccc2nc(SCC(=O)NCC3CCCO3)c(C#N)cc2c1 (centres undefined)	4	-1	0	-12	41*
CCOC(CNC(=O)Cn1nc(Cc2ccncc2)c2ccccc2c1=O)OCC	3	0	1	10	-5
OCCNCCOCCOc1ccccc1-c1ccccc1	-35	28	-4	-24	33*
O=C(NN1CCN(Cc2ccccc2)CC1)c1ccc(Cl)cc1	-27	2	0	-38	67*
COc1ccc(C2=NC(C)(C)N(CC(=O)Nc3ccc(F)c(F)c3)C2=O)cc1	·	-1	·	7	·
CCCNC(=O)CCc1nnc2ccc(N3CCN(c4cccc(OC)c4)CC3)nn12	·	0	·	-6	·
CCOc1ccc(C(=O)O/N=C(\N)c2ccc([N+](=O)[O-])cc2)cc1OCC	58*	0	?	2	14
CCc1ccc(C(O)c2ncc(-c3cccc4ccccc34)[nH]2)cc1 (centres undefined)	-12	·	-4	·	·
O=C(CN1CCC(NC(=O)c2ccco2)CC1)Nc1ccccc1C(F)(F)F	-6	0	-1	9	50*
COc1ccc(Cl)cc1N(C(=O)c1ccco1)C(C(=O)NC1CCCC1)c1cccnc1 (centres undefined)	-10	-2	-5	-3	4
Cc1ccc(OCCNCC(O)COc2ccccc2)cc1 (centres undefined)	-14	0	0	-24	45*
CN(C)S(=O)(=O)n1cnc([C@H]2c3c(ncn3Cc3ccccc3)C[C@H]3COC(=O)[C@@H]32)c1	-3	0	-5	10	-1
CC1CC(C)CN(CCCNC(=O)c2ccc3c(c2)NC(=O)C(N2CCCCC2)S3)C1 (centres undefined)	-31	1	-4	-29	88*
Cc1cc(C)nc(Nc2n[nH]c(Cc3ccccc3)n2)n1	·	45*	·	-2	0
CC(C)CN(CCCNC(=O)CC1Oc2ccccc2NC1=O)CC(C)C (centres undefined)	4	0	3	-6	22
O=C(O)c1cccc(N/N=C/c2cccc3ccccc23)c1	5	-1	-1	47*	-6
COc1ccc(NC(=O)CS(=O)(=O)c2cn(CC(=O)N(C(C)C)C(C)C)c3ccccc23)c(OC)c1	12	-1	0	10	13
COc1ccccc1CN1CCc2c([nH]c3ccccc23)C1	-69	4	-4	-19	53*
N#CC1=C(N)OC2=C(CC/C2=C\c2ccc(F)cc2)C1c1ccc(F)cc1 (centres undefined)	·	40*	·	-5	37*
COc1ccc(Cl)cc1NC(=O)CSc1cn(CC(=O)N2CCCCCC2)c2ccccc12	·	0	·	-3	·
O=C1NC2(CCOc3ccccc32)C(=O)N1CC(=O)N(Cc1ccccc1)C1CCS(=O)(=O)C1 (centres undefined)	5	-1	-2	24	40*
NC(=O)c1ccc(N2CCN(c3ccccc3F)CC2)c([N+](=O)[O-])c1	-4	0	-3	41*	-16
COC(=O)CCCCC(=O)OC	-6	0	1	2	36*
COc1ccc2nc(N=NC3=C(O)CC(C)(C)CC3=O)sc2c1	-6	-1	-1	-3	34*

Assay outcomes as filed in PubChem.
